Measurements taken from PubChem BioAssay.
Active and inactive are the calls of the source. Unless noted, how the calls were made is not given here.

Assays:
[1] = system: Wnt5a (protein binding on small-molecule microarray); test: small molecules binding Wnt5a protein – biophysical, small-molecule microarray, 635/667 nm fluorescence, primary screen (AID 1142); details: 635 nm fluorescence, higher = more signal;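 further: fluorescence read at 667 nm with signal to noise per printed feature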
[2] = ATP-based viability of Huh7 replicon cells – cell-based, CellTiter-Glo luminescence, basal, 48 h, cytotoxicity control for HCV replication inhibitor project, primary screen (AID 1143); details: higher = more signal, called active from +8 up or from −8 down;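 further: Huh7 hepatoma cells carrying a hepatitis C replication reporter with no stimulus; test concentration not given here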
[3] = Pseudomonas biofilm growth suppression – PAO1 strain, BacTiter-Glo luminescence, LB-PBS, primary screen (AID 1144); details: P. aeruginosa PAO1 biofilm, 12 h, higher = more signal
[4] = basal CRE-LacZ reporter activity in PC12 – cell-based, unstimulated, primary screen (AID 1145); details: no forskolin, luminescence, 4.5 h, higher = more signal, called active from +8 up or from −8 down
[5] = forskolin-driven CRE-LacZ activity in PC12 – cell-based, CRE-LacZ reporter, forskolin-stimulated, primary screen (AID 1146); details: luminescence, 4.5 h, higher = more signal, called active from +8 up or from −8 down;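 further: PC12 cells with 6xCRE LacZ reporter stimulated by forskolin 10 µM; beta-galactosidase reporter signal reflecting CREB driven transcription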
[6] = molecular target: Streptavidin (Streptomyces avidinii) (UniProt P22629); test: compounds binding control protein streptavidin – biophysical, small-molecule microarray, 635/667 nm fluorescence, artefact control for SMM compound annotation, primary screen (AID 1147); details: higher = more signal;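 further: signal reflects streptavidin binding to arrayed compounds as a control protein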
Streptavidin (Streptomyces avidinii), sequence (P22629 whole entry, looked up): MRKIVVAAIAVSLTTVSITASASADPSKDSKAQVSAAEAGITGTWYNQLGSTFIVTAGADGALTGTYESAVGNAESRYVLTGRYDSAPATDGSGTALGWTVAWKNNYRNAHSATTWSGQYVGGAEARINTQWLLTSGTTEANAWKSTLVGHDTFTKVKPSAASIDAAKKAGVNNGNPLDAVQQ

[7] = probe aInhba binding on compound microarray – biochemical, small-molecule microarray, 635/667 nm fluorescence, primary screen (AID 1148); details: higher = more signal;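 further: score merges 667nm spot fluorescence with signal-to-noise for antibody binding to printed compounds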
[8] = molecular target: Torsin-1A (Homo sapiens) (UniProt O14656); test: TOR1A wild-type binding on microarray – cell lysate, small-molecule microarray, lysate, 635/667 nm, primary screen (AID 1149); details: COS7 hTOR1A-WT lysate, 635 nm fluorescence, higher = more signal
Torsin-1A (Homo sapiens), sequence (O14656 whole entry, looked up): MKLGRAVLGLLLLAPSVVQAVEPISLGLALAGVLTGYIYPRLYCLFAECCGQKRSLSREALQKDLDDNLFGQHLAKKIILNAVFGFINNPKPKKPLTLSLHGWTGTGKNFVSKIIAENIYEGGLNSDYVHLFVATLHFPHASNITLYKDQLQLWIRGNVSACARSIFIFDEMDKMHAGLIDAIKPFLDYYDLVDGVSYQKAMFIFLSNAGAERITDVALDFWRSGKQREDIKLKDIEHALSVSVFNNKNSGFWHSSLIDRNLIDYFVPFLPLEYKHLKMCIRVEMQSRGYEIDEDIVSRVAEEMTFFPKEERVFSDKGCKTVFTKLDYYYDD

[9] = molecular target: Torsin-1A (Homo sapiens) (UniProt O14656); test: torsin A mutant lysate binding on microarrays – cell lysate, small-molecule microarray, COS7 lysate, 635/667 nm fluorescence, primary screen (AID 1150); details: COS7 hTOR1A mutant lysate, 635 nm fluorescence, higher = more signal;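 further: score pools 667 nm emission and signal to noise measuring lysate protein binding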
[10] = system: Sonic hedgehog protein (Shh); test: Sonic hedgehog microarray binding compounds – biochemical, small-molecule microarray, 635/667 nm fluorescence, primary screen (AID 1151); details: 635 nm fluorescence, higher = more signal;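 further: Shh protein binding to compounds spotted on small-molecule microarray slides; score combines spot fluorescence intensity with signal-to-noise across triplicate slides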
[11] = optical density shifts of acrAB sulA E. coli – strain DRC41, OD650, 48 h, E. coli filamentation inducer project, primary screen (AID 1152); details: higher = more signal, called active from +8 up or from −8 down;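 further: E. coli MC1000 strain DRC41 lacking acrAB efflux pump and sulA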
[12] = probe aLefty1 binding on compound microarray – biochemical, small-molecule microarray, 635/667 nm fluorescence, primary screen (AID 1153); details: higher = more signal;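 further: score merges spot fluorescence with signal-to-noise ratio from the scanned slide images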
[13] = plasmodial surface anion channel blockers, osmotic lysis – cell-based, P. falciparum Indochina, OD700, 1 h, primary screen (AID 1154); details: P. falciparum Indochina infected RBC osmotic lysis, higher = more signal, called active from +8 up or from −8 down
[14] = plasmodial surface anion channel blockers, osmotic lysis – cell-based, P. falciparum Indochina, OD700, 2 h, primary screen (AID 1155);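 further: lysis reports solute entry through the parasite surface anion channel PSAC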; details: P. falciparum Indochina infected erythrocytes, higher = more signal, called active from +8 up or from −8 down
[15] = changes in parasitized red cell lysis, either direction – P. falciparum Indochina, OD700, 3 h, PSAC antagonist project, primary screen (AID 1156); details: P. falciparum-infected erythrocytes, osmotic lysis, higher = more signal, called active from +8 up or from −8 down
[16] = plasmodial surface anion channel blockers, osmotic lysis – cell-based, P. falciparum Indochina, OD700, 18 h, primary screen (AID 1157); details: P. falciparum Indochina infected erythrocytes, osmotic lysis OD700, 18 h; higher = more signal, called active from +8 up or from −8 down
[17] = S6 kinase pathway phospho-S6 level changes – cell-based, A549, cytoblot, luminescence, serum-stimulated, primary screen (AID 1158); details: 5 h, higher = more signal;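 further: serum-stimulated A549 lung adenocarcinoma cells; signal is phosphorylated S6 detected by cytoblot immunostaining with HRP secondary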
[18] = molecular target: NADPH oxidase 2 (Homo sapiens) (UniProt P04839); test: compounds shifting NOX2 Amplex Red fluorescence – cell-based, HEK293-NOX2, PMA-stimulated, NOX inhibitor project, primary screen (AID 1159); details: 45 min, higher = more signal, called active from +8 up or from −8 down; further: test concentration not given here
NADPH oxidase 2 (Homo sapiens), sequence (P04839 whole entry, looked up): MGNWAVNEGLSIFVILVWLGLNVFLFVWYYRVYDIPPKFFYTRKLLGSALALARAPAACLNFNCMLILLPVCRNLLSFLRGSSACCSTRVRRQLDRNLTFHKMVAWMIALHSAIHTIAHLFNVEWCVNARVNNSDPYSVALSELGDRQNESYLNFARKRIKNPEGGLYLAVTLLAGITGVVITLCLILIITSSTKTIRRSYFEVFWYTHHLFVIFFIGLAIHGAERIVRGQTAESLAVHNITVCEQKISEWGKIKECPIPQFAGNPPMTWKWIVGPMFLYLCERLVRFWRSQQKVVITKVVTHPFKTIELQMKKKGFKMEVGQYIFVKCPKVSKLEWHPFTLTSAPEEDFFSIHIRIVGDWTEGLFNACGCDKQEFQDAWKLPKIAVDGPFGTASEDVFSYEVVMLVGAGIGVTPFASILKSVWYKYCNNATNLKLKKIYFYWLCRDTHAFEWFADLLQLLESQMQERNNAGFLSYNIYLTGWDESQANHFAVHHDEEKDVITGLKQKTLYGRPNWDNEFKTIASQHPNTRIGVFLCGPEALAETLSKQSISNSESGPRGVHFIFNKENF

[19] = molecular target: NADPH oxidase 4 (Homo sapiens) (UniProt Q9NPH5); test: compounds shifting NOX4 Amplex Red fluorescence – cell-based, HEK293-NOX4, tetracycline-induced, NOX inhibitor project, primary screen (AID 1160); details: HEK293-NOX4, Amplex Red H2O2 fluorescence, 45 min; higher = more signal, called active from +8 up or from −8 down
NADPH oxidase 4 (Homo sapiens), sequence (Q9NPH5 whole entry, looked up): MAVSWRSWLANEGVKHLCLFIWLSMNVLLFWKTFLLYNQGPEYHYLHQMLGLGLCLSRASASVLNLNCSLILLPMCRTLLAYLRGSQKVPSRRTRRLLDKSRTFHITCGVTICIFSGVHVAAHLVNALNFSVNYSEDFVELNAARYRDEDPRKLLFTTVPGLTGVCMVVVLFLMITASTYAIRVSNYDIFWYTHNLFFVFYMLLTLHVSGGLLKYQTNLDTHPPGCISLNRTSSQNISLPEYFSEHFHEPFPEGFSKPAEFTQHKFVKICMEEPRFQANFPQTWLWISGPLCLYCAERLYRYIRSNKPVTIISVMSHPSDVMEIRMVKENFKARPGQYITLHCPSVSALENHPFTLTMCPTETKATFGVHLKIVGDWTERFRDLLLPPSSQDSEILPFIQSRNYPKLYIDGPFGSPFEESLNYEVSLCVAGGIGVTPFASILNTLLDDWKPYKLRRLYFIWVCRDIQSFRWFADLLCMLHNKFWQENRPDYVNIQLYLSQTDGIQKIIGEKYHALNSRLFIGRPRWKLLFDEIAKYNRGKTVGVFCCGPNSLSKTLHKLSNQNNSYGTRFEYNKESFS

[20] = molecular target: NADPH oxidase 5 (Homo sapiens) (UniProt Q96PH1); test: compounds shifting NOX5 Amplex Red fluorescence – cell-based, HEK293-NOX5, NOX inhibitor project, primary screen (AID 1161); details: HEK293-NOX5, ionomycin, 45 min, higher = more signal
NADPH oxidase 5 (Homo sapiens), sequence (Q96PH1 whole entry, looked up): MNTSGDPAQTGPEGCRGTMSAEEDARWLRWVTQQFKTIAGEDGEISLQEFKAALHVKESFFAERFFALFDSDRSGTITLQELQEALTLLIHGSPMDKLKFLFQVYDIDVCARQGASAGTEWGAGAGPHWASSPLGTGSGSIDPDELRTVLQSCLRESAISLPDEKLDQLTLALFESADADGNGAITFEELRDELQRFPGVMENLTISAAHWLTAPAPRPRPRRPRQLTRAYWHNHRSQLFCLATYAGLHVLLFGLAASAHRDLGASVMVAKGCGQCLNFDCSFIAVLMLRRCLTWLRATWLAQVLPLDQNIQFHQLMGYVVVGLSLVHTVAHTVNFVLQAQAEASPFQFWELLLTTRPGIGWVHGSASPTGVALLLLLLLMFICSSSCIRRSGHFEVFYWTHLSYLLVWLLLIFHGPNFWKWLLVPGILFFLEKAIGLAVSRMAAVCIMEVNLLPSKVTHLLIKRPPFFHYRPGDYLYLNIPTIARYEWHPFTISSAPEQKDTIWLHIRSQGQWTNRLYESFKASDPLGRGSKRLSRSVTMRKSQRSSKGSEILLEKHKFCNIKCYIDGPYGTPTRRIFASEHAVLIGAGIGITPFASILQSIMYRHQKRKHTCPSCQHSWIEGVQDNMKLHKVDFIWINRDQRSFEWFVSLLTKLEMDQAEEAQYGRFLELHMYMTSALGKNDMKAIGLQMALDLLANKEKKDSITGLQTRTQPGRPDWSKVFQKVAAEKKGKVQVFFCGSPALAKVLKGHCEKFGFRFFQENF

| Compound | composite z-score [1] | z-score [2] | z-score [3] | z-score [4] | z-score [5] | composite z-score [6] | composite z-score [7] | composite z-score [8] | composite z-score [9] | composite z-score [10] | z-score [11] | composite z-score [12] | z-score [13] | z-score [14] | z-score [15] | z-score [16] | z-score [17] | z-score [18] | z-score [19] | z-score [20] |
| --- | --- | --- | --- | --- | --- | --- | --- | --- | --- | --- | --- | --- | --- | --- | --- | --- | --- | --- | --- | --- |
| O=C(NCc1ccccc1)c1ccc(Br)cc1[N+](=O)[O-] | 0.146 | -0.214 (inactive) | 0.635 (inactive) | 0.685 (inactive) | -0.554 (inactive) | -0.453 | -0.183 | 0.0031 | -0.232 | 0.0923 | -1.03 (inactive) | -0.17 | -0.403 (inactive) | -0.0642 (inactive) | -1.3 (inactive) | 0.0836 (inactive) | -0.597 | -0.564 (inactive) | -0.281 (inactive) | -0.032 |
| COCCOC(=O)N1C(=O)[C@@]2(c3cc(C#CCNC(N)=O)ccc31)[C@H](C(=O)N1CCCCCCC1)[C@H]1C(=O)O[C@H](c3ccccc3)[C@H](c3ccccc3)N1[C@@H]2c1ccccc1OCCO | 0.472 | -0.798 (inactive) | -0.416 (inactive) | -0.602 (inactive) | -1.01 (inactive) | 0.875 | 0.218 | 0.207 | 0.645 | 1.09 | -0.332 (inactive) | 1.28 | 1.17 (inactive) | 1.53 (inactive) | 0.926 (inactive) | 0.927 (inactive) | 0.344 | 1.66 (inactive) | 0.683 (inactive) | 0.357 |
| COc1ccc([Si](C)(C)[C@@H]2[C@@H](CC(=O)N(CCO)Cc3ccccc3)O[C@]3(C(=O)N(Cc4cccc(N5CCC5=O)c4)c4ccccc43)[C@H]2C)cc1 | 0.0348 | -5.72 (inactive) | 0.765 (inactive) | 0.236 (inactive) | 0.398 (inactive) | -0.287 | 0.0301 | 0.0525 | -0.009 | 1.81 | 0.557 (inactive) | 0.122 | 3.67 (inactive) | 1.49 (inactive) | 0.0319 (inactive) | 1.19 (inactive) | 1.61 | 1.34 (inactive) | 1.48 (inactive) | 3.23 |
| O=C1C[C@@](C(=O)NC2CC2)(c2ccc([N+](=O)[O-])cc2)[C@@H](c2ccc(CO)cc2I)N1CC12CC3CC(CC(C3)C1)C2 | 0.157 | -5.82 (inactive) | 0.87 (inactive) | 0.818 (inactive) | 1.25 (inactive) | 0.376 | -0.134 | -0.371 | 0.362 | 1.95 | -1.11 (inactive) | 0.0158 | 22.3 (active) | 6.32 (inactive) | 1 (inactive) | 1.99 (inactive) | -0.284 | 1.86 (inactive) | 0.129 (inactive) | 1.92 |
| O=C1C2C=CC(C(O)C#Cc3ccccc3)N(Nc3ccccc3)C2C(=O)N1c1ccccc1 (stereo not given) | 0.0509 | 0.842 (inactive) | -0.2 (inactive) | 0.24 (inactive) | 0.0728 (inactive) | 0.464 | 0.0659 | 0.795 | -0.0627 | -0.0028 | -0.559 (inactive) | -0.025 | 4.69 (inactive) | 1.8 (inactive) | 0.537 (inactive) | 1.49 (inactive) | -0.964 | -0.432 (inactive) | -4.44 (inactive) | -1.09 |
| C=CCC(OC(C)=O)[C@@H]1[C@@H](N(Cc2ccc(-c3cccc(C(F)(F)F)c3)o2)C(=O)Cc2ccc(F)cc2)c2cc(OCCCO)ccc2N1C(=O)c1ccc(-c2ccccc2)cc1 (stereo not given in full) | -0.206 | -0.072 (inactive) | -0.581 (inactive) | 0.6 (inactive) | 0.875 (inactive) | 0.0628 | -0.157 | -0.53 | -0.253 | 0.475 | -1.01 (inactive) | -0.0489 | 1.23 (inactive) | -0.401 (inactive) | -0.642 (inactive) | -0.255 (inactive) | -0.0924 | -0.0336 (inactive) | 1.1 (inactive) | 1.29 |
| COc1ccc([Si](C)(C)[C@H]2[C@H](CC(=O)N(CCO)Cc3ccccc3)O[C@@]3(C(=O)N(C)c4ccccc43)[C@@H]2C)cc1 | 0.321 | -5.59 (inactive) | -0.306 (inactive) | 4.69 (inactive) | 0.0125 (inactive) | 0.153 | -0.0986 | 0.0317 | 0.83 | 1.65 | 1.28 (inactive) | 0.106 | 9.01 (active) | 0.781 (inactive) | -1.12 (inactive) | -0.698 (inactive) | 0.342 | -0.246 (inactive) | 0.129 (inactive) | -2.43 |
| COc1ccc(C(O)C2C=CC3C(=O)N(C)C(=O)C3N2N2CCCCC2)cc1OCc1ccccc1 (stereo not given) | 0.0847 | 0.135 (inactive) | -0.314 (inactive) | 0.433 (inactive) | -0.342 (inactive) | 0.701 | -0.0332 | 0.0884 | 0.836 | -0.282 | -1.54 (inactive) | 0.11 | 2.29 (inactive) | 1.53 (inactive) | 0.42 (inactive) | 1.27 (inactive) | -1.16 | 0.0637 (inactive) | -1.56 (inactive) | 1.31 |
| C[C@]1(C(=O)NCCN2CCOCC2)c2ccccc2C(=O)N(Cc2ccccc2)[C@H]1c1ccc(CO)cc1 | -0.21 | -1.82 (inactive) | -2.31 (inactive) | -0.412 (inactive) | -0.0192 (inactive) | -0.833 | -0.0405 | 0.403 | 0.915 | -0.928 | 0.402 (inactive) | -0.0969 | 5.59 (inactive) | 0.516 (inactive) | 1.88 (inactive) | 0.719 (inactive) | 0.282 | 0.346 (inactive) | -1.61 (inactive) | -2.77 |
